Assay outcomes from PubChem BioAssay.
HP1b chromo inh – HTS for Inhibitors of HP1-beta Chromodomain Interactions with Methylated Histone Tails; AID 540317, 2011; AlphaScreen HP1-beta / biotin-H3K9me3 peptide binding; Potency, µM (top dose mostly 114 µM), inactives show at the highest dose activity change, negative = inhibition, usual class: inhibitors; hit rate 0.56% among 390,000; Chromobox protein homolog 1 (Homo sapiens), P83916; further: potency means the concentration at half of the fitted maximal effect; nearly all actives have a fitted effect of over 70% in size
Target sequence (P83916 whole entry, looked up): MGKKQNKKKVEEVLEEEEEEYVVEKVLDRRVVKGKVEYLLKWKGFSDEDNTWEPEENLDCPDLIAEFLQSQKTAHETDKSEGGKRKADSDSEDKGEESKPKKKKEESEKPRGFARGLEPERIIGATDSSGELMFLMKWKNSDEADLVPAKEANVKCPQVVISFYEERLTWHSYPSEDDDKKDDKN
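Compound inhibition of the preformed complex between 50 nM HP1-beta and 50 nM biotinylated H3K9me3 peptide was read by AlphaScreen. Buffer was PBS pH 7.4 with 0.01% Tween-20. Incubations ran 30 min at room temperature, with 10 ug/mL donor/acceptor beads.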
G9a inh – qHTS Assay for Inhibitors of Histone Lysine Methyltransferase G9a. G9a H3K9 monomethylation, AlphaScreen, 2 h. Potency, µM (titrated, usually from 102 µM), without a hit: at the highest dose activity, negative = inhibition, usual class: inhibitors. hit rate 8.8% among 350,000; further: potency means the concentration at half of the fitted maximal effect; on the % scale 0 is the no-effect control and ±100 the full control effect; nearly all actives have a fitted effect of over 75% in size
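Methyltransferase reactions run at room temperature for 2 h (20 nM enzyme, 500 nM biotin-H3K9 peptide, 20 uM SAM) after a 15 min compound preincubation; product detected by AlphaScreen beads and anti-H3K9me1 antibody.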
BAZ2B block – qHTS Assay for Inhibitors of BAZ2B. AlphaScreen BAZ2B-H3K14Ac peptide displacement. hit rate 4.4% among 360,000. AID 504333, 2011. Bromodomain adjacent to zinc finger domain protein 2B (Homo sapiens), Q9UIF8. Potency, µM (titrated, usually from 114 µM), without a hit: at the top dose activity change, negative = inhibition, usual class: inhibitors; further: potency means the concentration at half of the fitted maximal effect; on the % scale 0 is the no-effect control and ±100 the full control effect; nearly all actives have a fitted effect of over 60% in size
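Multi-concentration screen (max 110 uM) measuring displacement of acetylated histone H3 peptide from BAZ2B by AlphaScreen, using 50 nM protein, 50 nM peptide and 10 ug/mL streptavidin donor plus Ni-chelate acceptor beads.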
L3MBTL1 block – qHTS Assay for the Inhibitors of L3MBTL1 | Lethal(3)malignant brain tumor-like protein 1 (Homo sapiens), Q9Y468 | Potency, µM (titrated, usually from 57.1 µM), without a hit: at the top dose activity, negative = inhibition, actives largely listed as inhibitors | AID 485360, 2010 | hit rate 0.66% among 230,000 | AlphaScreen L3MBTL1–H3K9me1 peptide binding; further: potency means the concentration at half of the fitted maximal effect; on the % scale 0 is the no-effect control and ±100 the full control effect; nearly all actives have a fitted effect of over 60% in size
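Displacement of a biotinylated histone H3(1-15) peptide monomethylated at Lys9 (75 nM) from L3MBTL1 (50 nM) was measured by AlphaScreen after a 30 min room-temperature compound incubation; cefsulodin titration served as intraplate control.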
PI5P4K alpha inh – qHTS for Inhibitors of phosphatidylinositol 5-phosphate 4-kinase (PI5P4K) | max response, % | Phosphatidylinositol 5-phosphate 4-kinase type-2 alpha (Homo sapiens), P48426 | PI5P4Kalpha enzyme, ADP-Glo luminescence, 60 min; active compounds read low | hit rate 1.2% among 330,000; active means max response of -50% or lower; inconclusive means between -30% and -50%; inactive means -30% or higher; further: value at the top dose of about 77 µM; on the % scale 0 is the no-effect control and ±100 the full control effect
Target sequence (P48426 whole entry, looked up): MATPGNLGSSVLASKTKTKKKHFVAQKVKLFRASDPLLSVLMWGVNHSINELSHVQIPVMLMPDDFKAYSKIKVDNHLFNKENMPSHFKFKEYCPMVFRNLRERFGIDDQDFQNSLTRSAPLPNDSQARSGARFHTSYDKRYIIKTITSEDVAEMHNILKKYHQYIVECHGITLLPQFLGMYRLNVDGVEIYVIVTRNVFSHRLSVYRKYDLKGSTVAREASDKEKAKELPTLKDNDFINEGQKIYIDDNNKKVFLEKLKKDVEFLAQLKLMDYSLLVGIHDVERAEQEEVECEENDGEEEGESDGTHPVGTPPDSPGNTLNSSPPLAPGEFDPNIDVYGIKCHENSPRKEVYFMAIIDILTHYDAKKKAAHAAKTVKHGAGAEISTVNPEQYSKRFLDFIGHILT
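ADP-Glo luminescence end-point read after a 60 min room-temperature kinase reaction of PI5P4Kalpha plus substrate, initiated with ATP at 5 microM final. Buffer: 0.038 M HEPES pH 7.4, EGTA, 0.1% CHAPS, 5% DMSO.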
JMJD2A Tudor – qHTS Assay for Inhibitors of JMJD2A-Tudor Domain; Lysine-specific demethylase 4A (Homo sapiens), O75164; AlphaScreen JMJD2A-Tudor / H3K4me3 peptide binding; Potency, µM (series often up to 114 µM), inactives show at the highest dose activity change, negative = inhibition, usual class: inhibitors; hit rate 4.4% among 390,000; further: potency means the concentration at half of the fitted maximal effect; on the % scale 0 is the no-effect control and ±100 the full control effect; nearly all actives have a fitted effect of over 50% in size
Active calls of the source: *; [ ] = remark or other dose. In the library only some 11% were active in any assay of this set; here they are far more common. Unless noted, the call rests on the fitted dose curve; in most records, active means well fitted inhibition curve with a large enough effect; inconclusive means small, poorly fitted or top-dose-only effect; inactive means no such curve, though single readings can be large or run the other way.

How did COCCn1c(C)cc(C(=O)COC(=O)c2ccc3ncsc3c2)c1C do in these assays?
HP1b chromo inh: -32%; G9a inh: 6%[12.7 µM]; BAZ2B block: 56µM*; PI5P4K alpha inh: -58*; JMJD2A Tudor: inconclusive

Results for CCCCC(=O)O[C@]1(C(=O)CO)CCC2C3CCC4=CC(=O)CCC4(C)C3C(O)CC21C (stereo not given in full) ?
G9a inh: -3%[12.7 µM]

Results for O=C1CCCN2N=C(SCC(=O)Nc3cccc(C(F)(F)F)c3)SC2=N1 ?
HP1b chromo inh: 5%; G9a inh: 35%; BAZ2B block: 3%; PI5P4K alpha inh: -2; JMJD2A Tudor: -8%

What do the screens show for `CCOC(=O)c1nnsc1Nc1ccc(C)c(C)c1`?
HP1b chromo inh: 71%; G9a inh: 7.1µM*; BAZ2B block: 1%; PI5P4K alpha inh: 2; JMJD2A Tudor: 20%

Results for S=c1[nH]nc(-c2cccs2)n1Cc1ccccc1 ?
HP1b chromo inh: -30%; G9a inh: inconclusive; BAZ2B block: -33%; L3MBTL1 block: -2%; PI5P4K alpha inh: -14; JMJD2A Tudor: inconclusive

How did O=C(CNC(=O)c1ccccc1F)OCc1cc(=O)n2nc(C3CC3)sc2n1 do in these assays?
HP1b chromo inh: 14%; G9a inh: 41%[59 µM]; BAZ2B block: 7%; JMJD2A Tudor: -22%

How did CC(C)C(CCNC1CCN(C)CC1)c1ccc(Cl)cc1 (stereo not given) do in these assays?
HP1b chromo inh: -26%; G9a inh: inconclusive; BAZ2B block: -36%; PI5P4K alpha inh: -2; JMJD2A Tudor: 56µM*

How did Cc1ccc2c(c1)-c1c(cnn1CC(=O)NC(C)CCc1ccco1)CO2 (stereo not given) do in these assays?
HP1b chromo inh: 3%; G9a inh: 45µM*; BAZ2B block: -32%; L3MBTL1 block: -5%; PI5P4K alpha inh: -9; JMJD2A Tudor: -28%

How did CC1CCCC(C)N1/N=C/c1cc(Br)c(O)c(Br)c1 (stereo not given) do in these assays?
G9a inh: 5.6µM*; BAZ2B block: -23%; L3MBTL1 block: 1%

How did Cc1cccc2nc(CSc3nc4[nH]ncc4c(=O)n3-c3ccccc3Cl)cc(=O)n12 do in these assays?
HP1b chromo inh: 37%; G9a inh: -10%; BAZ2B block: -19%; L3MBTL1 block: -4%; PI5P4K alpha inh: -8; JMJD2A Tudor: -8%

What do the screens show for `N#C/C(=C\c1ccc(O)c(O)c1)C(=O)NCCCc1ccccc1`?
HP1b chromo inh: inconclusive; G9a inh: 3.4µM*; BAZ2B block: 8.9µM*; L3MBTL1 block: inconclusive; PI5P4K alpha inh: inconclusive; JMJD2A Tudor: 45µM*

Results for COc1ccc(C(=O)O)cc1S(N)(=O)=O ?
HP1b chromo inh: 7%; G9a inh: -26%; BAZ2B block: -17%; L3MBTL1 block: -1%; PI5P4K alpha inh: -3; JMJD2A Tudor: -3%

Results for Cc1ccc2nc(NC(=O)c3ccc(N4C(=O)CCC4=O)cc3)sc2c1 ?
HP1b chromo inh: 32%; G9a inh: 11µM*; BAZ2B block: inconclusive; L3MBTL1 block: -2%; PI5P4K alpha inh: -54*; JMJD2A Tudor: -25%

How did Cc1onc(-c2c(F)cccc2Cl)c1C(=O)N1CCSCC1 do in these assays?
HP1b chromo inh: 45%; G9a inh: 50µM*; BAZ2B block: -11%; L3MBTL1 block: -2%; PI5P4K alpha inh: 1; JMJD2A Tudor: 7%

What do the screens show for `Cc1c(CCO)c(=O)n(-c2ccccc2)n1S(=O)(=O)c1ccc([N+](=O)[O-])cc1`?
HP1b chromo inh: 17%; G9a inh: inconclusive; BAZ2B block: -30%; PI5P4K alpha inh: -5; JMJD2A Tudor: -5%[57.1 µM]

Results for Cc1nc(NCCc2ccccc2)sc1C(=O)N(C)C ?
HP1b chromo inh: -17%; G9a inh: 25µM*; BAZ2B block: 6%; PI5P4K alpha inh: 0; JMJD2A Tudor: -4%

Results for O=C(CCC1N=C2c3ccccc3N=C(SCc3cccc(F)c3)N2C1=O)NCc1ccc(F)cc1 (stereo not given) ?
HP1b chromo inh: 18%; G9a inh: 0%[59 µM]; BAZ2B block: -3%; JMJD2A Tudor: -17%

Results for Cc1cc(F)ccc1NC(=O)C1CCCN(C(=O)c2cnn(-c3ccccc3)c2-n2cccc2)C1 (stereo not given) ?
HP1b chromo inh: 17%; G9a inh: -31%[59 µM]; BAZ2B block: -8%; JMJD2A Tudor: -13%

What do the screens show for `COc1ccc(OCC(=O)NNC(=S)NC(=O)c2ccc([N+](=O)[O-])cc2)cc1`?
HP1b chromo inh: -17%; G9a inh: 1.1µM*; BAZ2B block: -16%; PI5P4K alpha inh: inconclusive; JMJD2A Tudor: -25%

How did Cc1nn(-c2ccc(N3CCCCC3)nn2)c(C)c1CCC(=O)Nc1ccc(F)cc1F do in these assays?
HP1b chromo inh: 111%; G9a inh: 15%[59 µM]; BAZ2B block: 5%; JMJD2A Tudor: -22%

What do the screens show for `CCOC(=O)CN1C(=O)S/C(=C/c2cc(C)n(C)c2C)C1=O`?
HP1b chromo inh: -7%; PI5P4K alpha inh: 4; JMJD2A Tudor: inconclusive

How did O=C(Nc1cccc(F)c1)N1CCC2(CC1)CCN(C(=O)c1ccco1)CC2 do in these assays?
G9a inh: -1%[12.7 µM]

How did O=C(N/N=C/c1cc(Br)c(Br)o1)c1ccc2c(c1)OCCO2 do in these assays?
HP1b chromo inh: inconclusive; BAZ2B block: 45µM*; L3MBTL1 block: inconclusive; PI5P4K alpha inh: -57*; JMJD2A Tudor: 40µM*

What do the screens show for `COc1ccc(OC)c(C(=O)/C=C/c2cccnc2)c1`?
HP1b chromo inh: 35%; G9a inh: 50µM*; BAZ2B block: -40%; PI5P4K alpha inh: 1; JMJD2A Tudor: -8%

Results for CSc1ccc(OC2CCN(Cc3ccccc3)CC2)cc1 ?
HP1b chromo inh: -22%; G9a inh: -40%[59 µM]; BAZ2B block: -38%; L3MBTL1 block: -17%; PI5P4K alpha inh: 3; JMJD2A Tudor: inconclusive

How did CCN(CC)CCOC(=O)c1ccc(NC(=O)c2nn(-c3ccc(C)cc3)c(=O)c3c2c2ccccc2n3C)cc1 do in these assays?
HP1b chromo inh: inconclusive; G9a inh: 3.2µM*; JMJD2A Tudor: inconclusive

How did Oc1nc(Nc2ccc(Cl)cc2Cl)sc1/C=C1\C=Nc2ccccc21 do in these assays?
HP1b chromo inh: inconclusive; G9a inh: 4.5µM*; BAZ2B block: inconclusive; L3MBTL1 block: -13%; PI5P4K alpha inh: -57*; JMJD2A Tudor: inconclusive
